The values below come from PubChem BioAssay (Tox21).

Inconclusive results are not listed. Values without a mark were called inactive. Calls follow the shape of the dose curve; as a rule, active = well fitted cell-killing curve with a large enough effect in the repeat runs; inconclusive = weak or mixed curves; inactive = flat fitted curve, though single readings scatter.
% is scaled to controls: 0 for no effect and ±100 for the full control effect.

The nature of the test: qHTS assay to identify small molecule antagonists of the TGF-beta/Smad signaling pathway - cell viability counter screen (AID 1346824). Also: nearly all actives have a fitted effect of over 50% in size. The following applies: SBE-bla HEK293T viability, CellTiter-Glo luminescence; series mostly up to 76.8 µM; viability change, negative = cytotoxic: at the top concentration. The source says: U.S. Tox21 Program National Center for Advancing Translational Sciences [NCATS] NIH Chemical Genomics Center [NCGC] U.S. Environmental Protection Agency [EPA] National Institutes of Environmental Health Sciences [NIEHS] National Toxicology Program [NTP] U.S. Food and Drug Administration [FDA] Tox21 Assay Overview: Transforming growth factor beta (TGF-beta) superfamily consists of a large number of structurally related dimeric proteins that act as hormones or local mediators in regulating a wide range of biological functions. This superfamily includes TGF-betas themselves, the bone morphogenetic proteins (BMPs) and the activins. These ligands induce oligomerization of serine/threonine receptor kinases and phosphorylate the cytoplasmic signaling molecules of Smad protein family. CellSensor SBE-bla HEK 293T cell line (Life Technologies, Carlsbad, CA), responsive to TGF-beta was used to screen Tox21 10K compound library for identification of agonists/antagonists of the Smad signaling pathway. This cell line contains a beta-lactamase reporter gene under control of the Smad binding element (SBE) stably integrated into HEK 293T cells. Also cytotoxicity of the compounds was tested in parallel by measuring the cell viability using CellTiter-Glo assay system in the same wells.
Tox21 Assay Protocol Summary: SBE-bla HEK 293T cells were dispensed at 4,000/well in 5 uL of assay medium into black wall/clear-bottom 1536-well plates using a Multidrop Combi (ThermoFisher Scientific, Waltham, MA) dispenser. After the assay plates were incubated at 37 C and 5% CO2 for an overnight, 23 nL of compounds dissolved in DMSO, positive controls or DMSO only was transferred to the assay plate by a Pintool station (Kalypsys, San Diego, CA). Compound transfer was followed by the addition of 1 uL of 0.25 ng/mL TGF-beta1 or assay buffer using two separate tips of Flying Reagent Dispenser (FRD, Aurora Discovery, San Diego, CA). The assay plates were incubated at 37 C and 5% CO2 for 5 hr. One uL of LiveBLAzer B/G FRET substrate (Life Technologies) was added using a Flying Reagent Dispenser (FRD, Aurora Discovery, San Diego, CA) and the plates were incubated at room temperature for 2 hr. Fluorescence intensity (405 nm excitation, 460 nm and 530 nm emissions) was measured using an Envision plate reader (PerkinElmer, Shelton, CT). For cytotoxicity read, 4 uL of CellTiter-Glo reagent (Promega Corporation, Madison, WI) was added to each well of the assay plates using FRD. After 30 min incubation at room temperature, the luminescence intensity was measured using ViewLux plate reader (PerkinElmer).
Background: qHTS replaces the single test concentration by a dilution series.
Turning to `CC(C)CC=O`, the “viability change, negative = cytotoxic” value was -3.6%.

Turning to `C=CC[N+]1([C@H]2C[C@H]3[C@@H]4CC[C@H]5C[C@H](OC(C)=O)[C@@H](N6CCCCC6)C[C@]5(C)[C@H]4CC[C@]3(C)[C@H]2OC(=O)CC)CCCCC1`, the “viability change, negative = cytotoxic” value is 8.13% [at 35.3 µM].

Turning to `CCN(CC)CCc1nc(-c2ccccc2)no1`, the “viability change, negative = cytotoxic” value is -1.43% [at 35.3 µM].

For the molecule `C1CCC2OC2C1` (stereo not given), the “viability change, negative = cytotoxic” value was -2.3%.

For `CCCCCCc1ccc(N)cc1`, the “viability change, negative = cytotoxic” value is 4.25%.

For `CCN(CCO)CCCC(C)Nc1ccnc2cc(Cl)ccc12` (stereo not given), the viability change, negative = cytotoxic is -17% [at 6.97 µM].

In the case of `Cc1ccc2c(ccc3ccccc32)c1`, the “viability change, negative = cytotoxic” value is -10.4%.

Regarding `N#CCCNCCC#N`, the “viability change, negative = cytotoxic” value was -19.6%.

Regarding `O=C(/C=C/c1ccc(O)c(O)c1)O[C@@H]1C[C@](O)(C(=O)O)C[C@@H](O)[C@H]1O`, the “viability change, negative = cytotoxic” value is -3.99%.

`CC(=O)CC(=O)c1ccccc1`: the “viability change, negative = cytotoxic” value is 3.21%.

With `Cc1occc1S`, the “viability change, negative = cytotoxic” value is -11.5%.

As to `CN(C)CC/C=C1\c2ccccc2COc2ccccc21`, the “viability change, negative = cytotoxic” value was -7.74% [at 35.3 µM].

Regarding `CC(Cc1cccc(C(F)(F)F)c1)NCCOC(=O)c1ccccc1` (stereo not given), the “viability change, negative = cytotoxic” value is -19.7% [at 35.3 µM].

Consider `CC(C)=CCCC(C)CC=O` (stereo not given), for which the “viability change, negative = cytotoxic” value was 3.79%.

On to `CC(C(=O)O)c1ccc(C(=O)c2ccccc2)s1` (stereo not given), for which the “viability change, negative = cytotoxic” value was -0.363% [at 35.3 µM].

As to `CCOC(=O)CC(=O)c1cc(F)c(Cl)nc1Cl`, the “viability change, negative = cytotoxic” value is 4.15%.

Take `Cn1c(NCCN(CCO)CCCc2ccc([N+](=O)[O-])cc2)cc(=O)n(C)c1=O`: the “viability change, negative = cytotoxic” value is -2.73% [at 35.3 µM].

Take `COCCOCCOCCOCCOC`: the “viability change, negative = cytotoxic” value was 3.78%.

With `CC(=O)SCc1ccco1`, the “viability change, negative = cytotoxic” value was 22.1%.

On to `O=C(O)C(c1ccc(Cl)cc1)c1ccc(Cl)cc1`, for which the “viability change, negative = cytotoxic” value was -5.02%.

On to `CC(=O)NCCCS(=O)(=O)O`, for which the “viability change, negative = cytotoxic” value was -7.92% [at 35.3 µM].

As for `CC(=O)Nc1ccc(/C=N/NC(N)=S)cc1`, the “viability change, negative = cytotoxic” value is 14.6% [at 35.3 µM].

On to `CC1=CC(=O)/C(=C(/C)O)C(=O)O1`, for which the “viability change, negative = cytotoxic” value was 4.43%.

`CC(C)CCCCCCOC(=O)c1ccc(C(=O)OCCCCCCC(C)C)c(C(=O)OCCCCCCC(C)C)c1`: the “viability change, negative = cytotoxic” value was 0.784%.

Regarding `CN1CCC[C@@H]1c1cccnc1`, the “viability change, negative = cytotoxic” value is 6.41% [at 35.3 µM].

`CCCC[C@H]1CN(CC2CCOCC2)C(=O)OC12CCN(C1(C)CCN(C(=O)c3c(C)ncnc3C)CC1)CC2`: the “viability change, negative = cytotoxic” value is -0.764%.

As to `CCOc1ccc2[nH]cc(C(=O)NCc3ccccc3)c(=O)c2n1`, the “viability change, negative = cytotoxic” value is 6.34%.

Consider `Nc1nc(N)c(-c2ccccc2)s1`, for which the “viability change, negative = cytotoxic” value is -4.19% [at 35.3 µM].

`CNCC[C@@H](Oc1ccccc1C)c1ccccc1`: the “viability change, negative = cytotoxic” value is 1.6% [at 35.3 µM].

`Cc1cccc(C(C)(C)C)c1O`: the “viability change, negative = cytotoxic” value is -0.451%.

For `Cc1ccc(C)o1`, the “viability change, negative = cytotoxic” value is -15.7%.

For the molecule `CC(C)c1ccccc1C(C)C`, the “viability change, negative = cytotoxic” value is 4.5%.

In the case of `O=c1[nH]cnc2ccccc12`, the “viability change, negative = cytotoxic” value is 12.5%.

Consider `Oc1ccc(O)c2c(O)cccc12`, for which the “viability change, negative = cytotoxic” value is -0.938%.

Consider `O=C(O)[C@@H]1[C@H]2C[C@H]3c4[nH]c5ccccc5c4CCN3C[C@@H]2CC[C@@H]1O`, for which the “viability change, negative = cytotoxic” value was 5.73% [at 35.3 µM].

With `O=C(O)/C=C/c1cnc[nH]1`, the “viability change, negative = cytotoxic” value is -2.71%.

Turning to `CN1CCN(C2=Nc3ccccc3Sc3ccc(Cl)cc32)CC1`, the “viability change, negative = cytotoxic” value was -2.02% [at 35.3 µM].

For the molecule `CCCC(=O)OCC`, the “viability change, negative = cytotoxic” value is 13.4%.

Turning to `CC(=O)O[C@H]1C[C@@H]2CC[C@@H]3[C@H](CC[C@@]4(C)[C@H]3C[C@H]([N+]3(C)CCCCC3)[C@@H]4OC(C)=O)[C@@]2(C)C[C@@H]1N1CCCCC1`, the “viability change, negative = cytotoxic” value is 0.145% [at 35.3 µM].

Consider `C=CCCCCCC`, for which the “viability change, negative = cytotoxic” value is -9.61%.
